Epigenetic derep – regulators of epigenetic silencing causing reporter derepression in mouse cells. murine LDR cells, GFP reporter derepression, 30 h. Potency, µM (highest dose often 53.9 µM), for inactives: at the top dose GFP activation, hits mostly activators. 280,000 compounds, 0.2% hits; also: % of control where 0% means no effect; nearly all actives have a fitted effect of over 60% in size
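Reporter derepression read as number of fluorescent GFP-positive objects, 20-120 um in size, counted by laser-scanning cytometer. Mouse LDR line with an epigenetically silenced CMV-GFP locus; compound incubation 30 h, 37 C.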
PINK1 modulator – PINK1 expression modulation; PINK1 immunofluorescence, high-content cytometry, 24 h; Potency, µM (top dose mostly 76.6 µM), without a hit: at the top dose activation (PINK1 increase), actives largely listed as activators; 410,000 compounds, 0.2% hits; AID 624263; active = well fitted activation curve with a large enough effect; inconclusive = small, poorly fitted or top-dose-only effect; cell line not stated here; also: % of control where 0% means no effect; nearly all actives have a fitted effect of over 65% in size
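A stable cell line was treated with compounds at 5 concentrations for 24 hours, with CCCP as control. PINK1 levels and mitochondrial localization were measured by immunofluorescence with mitochondrial, cell and nuclear markers after fixation, read by laser-scanning cytometry.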
Vif-APOBEC3F blk – Vif-A3F binding inhibition. HeLa A3F-eYFP + Vif (tagged APOBEC3F with the HIV-1 protein that degrades it), YFP fluorescence increase. Potency, µM (doses to about 46.1 µM), inactives show at the top dose activity, negative = active. 390,000 compounds, 0.2% hits. AID 602313; also: % of control where 0% means no effect; nearly all actives have a fitted effect of over 65% in size
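HeLa cells stably expressing Vif plus C-terminally eYFP-tagged A3F were seeded, incubated overnight at 37 deg C, dosed with compound, incubated overnight again at 37 deg C. Yellow fluorescence (Ex 488/Em 500-530) reported blocked Vif-mediated A3F-eYFP degradation.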
Vif-APOBEC3G blk – blocks the Vif interaction with human APOBEC3G; HeLa A3G-eYFP + Vif (tagged APOBEC3G with the HIV-1 protein that degrades it), YFP fluorescence, overnight; Potency, µM (highest dose often 46.1 µM), for the others: top-dose activity, negative = active, hits mostly inhibitors; 410,000 compounds, 0.076% hits; AID 602310; also: % is scaled to controls: 0 for no effect and ±100 for the full control effect; nearly all actives have a fitted effect of over 60% in size
Target sequence (Q9HC16 whole entry, looked up): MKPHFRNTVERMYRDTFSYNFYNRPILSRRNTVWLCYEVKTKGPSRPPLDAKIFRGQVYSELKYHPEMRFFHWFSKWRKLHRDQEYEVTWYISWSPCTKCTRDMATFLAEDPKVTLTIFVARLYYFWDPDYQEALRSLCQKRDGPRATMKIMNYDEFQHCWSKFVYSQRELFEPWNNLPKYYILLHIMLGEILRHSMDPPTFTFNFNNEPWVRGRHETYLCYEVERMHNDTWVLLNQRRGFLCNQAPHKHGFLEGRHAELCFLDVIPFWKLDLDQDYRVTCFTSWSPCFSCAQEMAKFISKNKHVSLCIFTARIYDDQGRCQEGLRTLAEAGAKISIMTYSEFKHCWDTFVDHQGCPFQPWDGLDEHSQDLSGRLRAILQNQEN
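Read-out is eYFP fluorescence (Ex 488/Em 500-530) from Vif-expressing HeLa A3G-eYFP cells; more signal means A3G escaped Vif-mediated degradation. Cells plated overnight, compound pinned in, incubated overnight at 37 deg C.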
* hit, by the source's call; ? = inconclusive; . = no result shown; ! = repeats disagree. This is a sample that favours compounds with a hit; in the whole collection about 0.51% have one here. Unless noted, calls follow the shape of the dose curve; as a rule, active = well fitted curve in the direction sought with a large enough effect; inconclusive = small, poorly fitted or top-dose-only effect, or another doubt; inactive = no such curve, though single readings can be large; an effect the other way counts as inactive or inconclusive. Potency is read from the fitted curve at half-maximal effect.

SMILES | Epigenetic derep | PINK1 modulator | Vif-APOBEC3F blk | Vif-APOBEC3G blk
COc1ccc2nc(N3CCCC3)c(C#N)cc2c1 | 1% | 8% | 11µM* | -14%
CCCCN(C)C1=CC2=CC(=C(C#N)C#N)CCC2CC1 (stereo unspecified) | ? | 13µM* | -18% | 3%
Cc1ccc(S(=O)(=O)CCSc2nc(C)cc(C(F)(F)F)c2C#N)cc1 | ? | 1% | ? | 11µM*
CCOC(=O)c1ccc(NC(=S)NCCC2=CCCCC2)cc1 | 2% | 32µM* | -25% | -8%
O=C(CSc1ccc(-c2nc3ccccc3[nH]2)cn1)Nc1ccc(S(=O)(=O)N2CCCC2)cc1 | 0% | -4% | 0% | -1%
CC(C)(C)n1ncc2c(=O)n(Cc3cc(F)c(F)cc3Cl)cnc21 | . | . | . | 2%
Cc1noc(C)c1COc1cccc(C(=O)OCC(=O)N2CC(=O)Nc3ccccc32)c1 | 3% | 7% | -2% | 2.8µM*
COc1ccc(C(=O)c2sc(Nc3ccccc3)c(C(=O)Nc3ccc(OC)c(OC)c3)c2N)cc1 | 3% | ? | -1% | -4%
Cc1cc(C)n2nc(C(=O)NCC3Cc4cccc(-c5ccc(S(C)(=O)=O)cc5)c4O3)cc2n1 (stereo unspecified) | . | 2% | . | .
Cc1cc2c(c(-c3nc4ccccc4s3)c1)OC(CNC(=O)c1occc1C)C2 (stereo unspecified) | . | 1% | . | .
N#Cc1c(C(F)(F)F)cc(-c2ccc(F)cc2)nc1SCC(=O)Nc1ccccc1 | 7% | 3% | 10% | 7%
Cc1ccccc1C([O-])=Nc1ccc[n+](-c2nc3ccccc3nc2NS(=O)(=O)c2ccccc2)c1 | -1% | 2% | 13µM* | -7%
CCN(CC)c1ccc(/C=C2\SC(N)=NC2=O)cc1 | . | 7% | ? | 8.9µM*
O=C(Nc1ccc2ccccc2c1)c1ccccc1O | . | 14µM* | 1% | -6%
O=CNc1ccc2c3c(cccc13)-c1ccccc1-2 | . | 3% | ? | 13µM*
CN(C)c1c(Cl)cc(/C=C/c2ccnc3ccccc23)cc1Br | . | . | . | -13%
COc1ccc2cc(/C=N/NC(=O)c3ccc(CN(c4ccc(C)c(C)c4)S(C)(=O)=O)cc3)c(Cl)nc2c1 | 22µM* | 5% | 9% | -8%
Fc1ccc(-c2cc(C(F)(F)F)nc(NCc3ccccc3)n2)cc1 | -1% | 10% | -7% | -1%
COC(=O)C1C2CC3c4[nH]c5cc(OC)ccc5c4CCN3CC2CC(OC2CCCCO2)C1OC (stereo unspecified) | . | 2% | 11µM* | -9%
COc1ccc(-n2c(/C=C/c3c(C)[nH]c4ccccc34)nc3ccccc3c2=O)cc1 | 10µM* | 13% | -10% | -8%
Cc1ccc(-n2nc3c(N4CCCC(C(=O)NCc5ccccc5C)C4)nnc(C)c3c2C)cc1 (stereo unspecified) | -2% | 3% | 13µM* | -9%
Cc1ccc(Sc2c(C#N)c(-c3ccccc3)nn2C)cc1 | 1% | 10µM* | -9% | -30%
Cc1[nH]c2ccccc2c1/C=C/c1c(C)[nH]c2ccccc12 | . | 4% | . | -2%
C/C(=N\Nc1nc(C)cc(-c2ccccc2)n1)c1ccc(F)cc1 | . | 2% | 20µM* | 1%
COc1ccc(CN2CCC3(CCC(CNC(=O)c4ccco4)O3)CC2)c(OC)c1C (stereo unspecified) | . | 0% | . | .
SMILES | Epigenetic derep | PINK1 modulator | Vif-APOBEC3F blk | Vif-APOBEC3G blk
Cc1c(Cn2cnc3c(cnn3C(C)(C)C)c2=O)cccc1C(F)(F)F | . | . | . | -4%
Cc1cccc(Cn2cnc3c(cnn3C(C)(C)C)c2=O)c1F | . | . | . | 0%
Cc1csc(NC(=O)CSc2nnc(-c3ccoc3C)o2)n1 | 4% | -1% | 0% | 0%
c1cncc(OC2CCN(Cc3ccc4c(c3)CN(Cc3ccc5c(c3)CCO5)CCO4)CC2)c1 | . | 0% | . | .
COc1cc(N2CCCC2)c(OC)cc1/C=C1/NC(=S)NC1=O | 16µM* | ? | ? | ?
CCN(c1ccccc1)c1nnc(NC(=O)Nc2ccc(Br)c(C)c2)s1 | 0% | -1% | 0% | 0%
CO/N=C/C(C#N)c1ncc(C(F)(F)F)cc1Cl (stereo unspecified) | 2% | 13µM* | -3% | 6%
O=C(NCc1cccc(OC(F)(F)F)c1)c1cccc2c1C(=O)c1ccc(-c3ccc(F)cc3OCc3ccccc3)cc1S2(=O)=O | . | 1% | 3% | -6%
CN1C=CC2=C(C#N)C(N)C(C#N)(C#N)C(c3ccccc3)C2C1 (stereo unspecified) | -2% | 11µM* | 0% | -3%
O=C(N=c1ccn(-c2nc3ccccc3nc2NS(=O)(=O)c2ccccc2)cc1)c1ccccc1Cl | . | 3% | 7.1µM* | 0%
CC(C)(C)Cc1c(-c2ccc(Br)cc2)nc2ccc(Br)cn12 | . | 40µM* | ? | -8%
Cc1cc(C(=O)OC(C(=O)Nc2cccc(C(F)(F)F)c2)c2ccccc2)c(C)o1 (stereo unspecified) | 0% | 35µM* | -30% | -1%
Cc1ccccc1C1(CC(=O)N2CCCCC2C)CC(=O)N(Cc2cccnc2)C1=O (stereo unspecified) | . | -1% | . | .
COC1C(CO)OC(n2c3c(Cl)cccc3c3c4c(c5c6cccc(Cl)c6[nH]c5c32)C(=O)NC4=O)C(O)C1O (stereo unspecified) | . | 40µM* | ? | ?
COC(=O)c1ccccc1-c1cc(C)cc2c1OC(CNC(=O)C1CCCO1)C2 (stereo unspecified) | . | 0% | . | .
COCC(=O)Nc1cc(C(=O)N2CCC(c3ccccc3)CC2)cc2nc(-c3ccccc3)n(C)c12 | . | 5% | . | .
CCc1ccc2nc(SCC(=O)Nc3ccccc3N3CCOCC3)c(C#N)cc2c1 | ? | 4% | 10µM* | ?
Cc1cc(C(=O)NCc2nnc3n2CCN(Cc2ccc(F)cc2F)CC3)c(C)o1 | . | 0% | . | .
Cc1cc(/C=C/c2ccccc2)nc2ccccc12 | . | . | . | -11%
C=CCN1C=CC(=C/C=C(/C#N)C(=O)OCC)C=C1 | ? | ? | 11µM* | ?
N#CC(C#N)=C1SC(=Nc2ccccc2)C(=Nc2ccccc2)N1c1ccccc1 | . | 32µM* | 3% | -6%
COc1cccc(-n2c(CCn3nc(C)c([N+](=O)[O-])c3C)n[nH]c2=S)c1 | -3% | -1% | -4% | 1%
CC1=CC(C)(C)Nc2ccc(OC(=O)c3ccco3)cc21 | ? | . | ? | 11µM*
CCN1CCCC1CNC(=O)c1cnn(-c2nccc(-c3cccs3)n2)c1C1CC1 (stereo unspecified) | . | 2% | . | .
CN(N)c1nc(C(F)(F)F)nc2ccccc12 | -3% | 1% | -6% | 0%
SMILES | Epigenetic derep | PINK1 modulator | Vif-APOBEC3F blk | Vif-APOBEC3G blk
O=C(Nc1ccc(Br)c2ccccc12)c1ccc2ccccc2c1O | 5% | 25µM* | -11% | -1%
CNC(=O)[C@@H]1C[C@@H](NCc2cccc(Oc3ccccc3)c2)CN1C(C)C | . | 1% | . | .
COC(=O)c1cc(NC(=O)c2cccc(C(F)(F)F)c2)c(=O)oc1C | -4% | 6% | 2% | 0%
COc1ccc(OC)c(/C=C/c2nc3ccccc3nc2C)c1 | . | . | . | -23%
CCC1(C2CCN(C(=O)c3ccc4ccccc4c3)CC2)NC(=O)N(CCc2scnc2C)C1=O (stereo unspecified) | . | 1% | . | .
Cc1ccc(CN=Cc2[nH]c3ccc(Br)c(Cl)c3c2O)cc1 | 0% | 11µM* | ? | ?

Assay outcomes deposited in PubChem BioAssay by National Center for Advancing Translational Sciences (NCATS).
